Source: PubChem BioAssay (NCATS)
Where “and” joins values, the source holds several entries; their conditions need not be identical. Equal values may be shown once. Records with an inconclusive call do not appear. Calls of active or inactive are those of the source. Unless noted, calls follow the shape of the dose curve; as a rule, active = well fitted curve in the direction sought with a large enough effect; inconclusive = small, poorly fitted or top-dose-only effect, or another doubt; inactive = no such curve, though single readings can be large; an effect the other way counts as inactive or inconclusive.

Experiments:
[1] = Stat Signaling Pathway (AID 446; active = well fitted curve in either direction with a large enough effect, not every such curve was filed as active;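 also: ME-180 cervical cancer cells given 40 pM IL-6 alongside compound; SIE-controlled beta-lactamase reporter measured as 460/530 nm FRET emission ratio; % is scaled to controls: 0 for no effect and ±100 for the full control effect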); conditions: ME-180 (cervical carcinoma) SIE beta-lactamase reporter, IL-6 stimulated, 5 h
Outline: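 FRET read-out (405 nm excitation, 460/530 nm emission) of a beta-lactamase reporter under a STAT-inducible element in ME-180 cervical carcinoma cells. Cells with compound receive 40 pM IL-6 for 5 h. Values are normalised to AC90 stimulation and AC90 JAK-inhibitor controls.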

[2] = molecular target: Glucocorticoid receptor (Homo sapiens) (UniProt P04150); assay: GR-GFP Redistribution (AID 450;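 active = compounds whose dose series gives a full or clear partial fitted curve of increased nuclear translocation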; also: potency is read from the fitted curve at half-maximal effect); conditions: U2OS GR-GFP nuclear translocation, laser cytometry, 2 h
[3] = molecular target: Glucocorticoid receptor (Homo sapiens) (UniProt P04150); assay: GR-EFC Redistribution (AID 451; calls by dose curve; also: potency is read from the fitted curve at half-maximal effect); conditions: CHO-K1 GR-EFC translocation, beta-gal luminescence, 2 h
Outline: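 CHO-K1 cells stably expressing nuclear-localized β-gal enzyme acceptor and GR fused C-terminally to the enzyme donor fragment; ligand-driven nuclear translocation restores β-gal by complementation. Compounds titrated up to 46 uM final, 2 h at 37 °C; luminescence read.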

[4] = molecular target: Mitogen-activated protein kinase 10 (Mus musculus) (UniProt Q61831); assay: JNK3 AlphaScreen Assay (AID 530; active = well fitted curve in either direction with a large enough effect, not every such curve was filed as active;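 also: kinase came from lysate of stimulated human HepG2 cells; signal reports phosphorylation of biotinylated GST-cJun 1-79 at Ser73 with 10 µM ATP; % is scaled to controls: 0 for no effect and ±100 for the full control effect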); conditions: JNK3 lysate, c-Jun phosphorylation; series mostly up to 57.1 µM
Outline: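 Biotinylated GST-cJun(1-79) served as substrate for JNK3 in HepG2 lysates stimulated with IL-1beta and TNF-alpha. ATP was 10 uM final, pH 7.6. Ser73 phosphorylation was quantified by AlphaScreen (680 nm excitation).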

[5] = Cell Viability - N2a (AID 540); conditions: N2a mouse neuroblastoma cell viability; activity change, negative = cytotoxicity: at 92.2 µM (top of the series);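 also: cells exposed to compound for 40 h at 37 °C; plate controls were DMSO alone for no effect and tamoxifen control for full effect; nearly all actives have a fitted effect of over 45% in size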
Outline: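 In this qHTS cytotoxicity screen, ATP-dependent luciferase luminescence reports viable N2a cells after a 40 hr compound exposure in complete culture medium. Potencies are AC50 values from standard Hill equation fits.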

[6] = Cell Viability - NIH 3T3 (AID 541); conditions: NIH 3T3 cell viability, qHTS; at 92.2 µM (top of the series);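 also: cells exposed to compound for 40 hours; plate controls were DMSO alone for no effect and tamoxifen positive control for full effect; nearly all actives have a fitted effect of over 25% in size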
Outline: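 In this cytotoxicity screen, acute toxicity is scored as an ATP drop measured by CellTiter-Glo in NIH 3T3 fibroblasts following a 40 hr, 37 °C incubation with compound.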

[7] = Cell Viability - HUV-EC-C (AID 542); conditions: HUV-EC-C endothelial cell viability, qHTS; series mostly up to 92.2 µM;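 also: cells exposed to compound for 40 hours; % is scaled to controls: 0 for no effect and ±100 for the full control effect; nearly all actives have a fitted effect of over 35% in size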
Outline: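 Concentration-dependent ATP loss in HUV-EC-C cells is the measure. Exposure lasts 40 hr at 37 °C; luminescence follows CellTiter-Glo addition, and Hill fits give AC50.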

[8] = Cell Viability - H-4-II-E (AID 543); conditions: H-4-II-E rat hepatoma viability; series mostly up to 92.2 µM;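 also: cells exposed to compound for 40 hours; % is scaled to controls: 0 for no effect and ±100 for the full control effect; nearly all actives have a fitted effect of over 35% in size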
Outline: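 AC50 from Hill-modelled qHTS concentration-response curves. H-4-II-E rat hepatoma cells in complete medium, 40 hr exposure at 37 °C, viability by CellTiter-Glo ATP luminescence.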

[9] = Cell Viability - SH-SY5Y (AID 544); conditions: SH-SY5Y neuroblastoma cell viability; viability change, negative = cytotoxic: at 92.2 µM (top of the series);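 also: cells exposed to compound for 40 hours; nearly all actives have a fitted effect of over 55% in size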
Outline: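 Quantitative HTS in SH-SY5Y neuroblastoma cells, 40 hr treatment at 37 °C, ATP content by luciferase luminescence; AC50 from Hill fits.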

[10] = Cell Viability - Renal Proximal Tubule (AID 545); conditions: renal proximal tubule cells viability, primary cells of rat origin; activity change, negative = cytotoxicity: at 91.7 µM (top of the series);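 also: cells exposed to compound for 40 hours; nearly all actives have a fitted effect of over 40% in size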
Outline: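 Viability taken as intracellular ATP (CellTiter-Glo luminescence) after 40 hr, 37 °C compound treatment of primary proximal tubule cells from rat kidney, 1000 cells/well; Hill-equation fits of qHTS concentration-response data gave AC50.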

[11] = Cell Viability - Mesenchymal (AID 546); conditions: mesenchymal cells viability, qHTS; activity change, negative = cytotoxicity: at 91.7 µM (top of the series);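 also: cells exposed to compound for 40 hours before reading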
Outline: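 In this qHTS cytotoxicity format, glomerulus-derived human mesenchymal kidney cells received compound for 40 hr, then luciferase-based ATP quantitation. Concentration-response data were fitted with the Hill equation.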

[12] = molecular target: 3',5'-cyclic-AMP phosphodiesterase 4B (Homo sapiens) (UniProt Q07343); assay: qHTS Assay for Inhibitors of PDE-IV (AID 607; active = well fitted activation curve with a large enough effect in the main read-out, with a control signal flat, not every such curve was filed as active; also: % of control where 0% means no effect); conditions: HEK293 ACTOne CNG channel cells, membrane potential fluorescence; series mostly up to 22.9 µM
Outline: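 Cell-based read-out of cAMP via a modified cyclic nucleotide-gated channel and membrane potential dye (535/590 nm) in HEK293 cells expressing PDE4 endogenously. Compounds tested up to 22.9 uM final; 100 uM RO 20-1724 reference.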

[13] = Cellular Toxicity (caspase-3) HepG2 (AID 654); conditions: HepG2 caspase-3 activation, luminescence; series mostly up to 92.2 µM;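 also: cells exposed to compound for 16 hours before reading; 0% = DMSO alone and 100% = caspase signal from 100 µM tamoxifen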
Outline: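 Concentration-response AC50 values reflect caspase-3/7 induction in HepG2 cells after 16 hours of compound exposure, quantified by luminescence from liberated aminoluciferin and referenced to 100 uM tamoxifen as full stimulation.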

[14] = Cellular Toxicity (caspase-3) Jurkat (AID 655); conditions: Jurkat caspase-3 activation, luminescence, DMSO = 0%, tamoxifen = 100%; at 92.2 µM (top of the series);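 also: cells exposed to compound for 16 h at 37 °C before reading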
Outline: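 Luminescent Caspase-Glo 3/7 read-out (20 min, room temperature) after 16 h compound treatment at 37 C of 5000 Jurkat cells per well. AC50 derived by Hill-equation fitting, scaled between DMSO basal and 100 uM tamoxifen stimulation.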

[15] = Cellular Toxicity (caspase-3) HUV-EC-C (AID 656); conditions: HUV-EC-C cells, caspase-3 activation (apoptosis); series mostly up to 92.2 µM
Outline: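 Luminescent Caspase-Glo 3/7 readout after 16 h, 37 °C compound exposure of HUV-EC-C endothelial cells, 1000 per well, complete medium. AC50 derived by Hill fitting, with DMSO as baseline and 100 uM tamoxifen as full activation.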

[16] = Cellular Toxicity (caspase-3) SHSY5Y (AID 657); conditions: SH-SY5Y caspase-3 activation, DMSO zero, 10 µM staurosporine = 100%; series mostly up to 91.7 µM
Outline: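 Luminescent Caspase-Glo 3/7 read-out, 1 hr room temperature, follows 16 hours of compound treatment of SH-SY5Y cells at 37 °C. Normalization: DMSO basal, 10 uM staurosporine as 100%; AC50 values from Hill-equation concentration-response fits.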

[17] = Cellular Toxicity (caspase-3) BJ (AID 658); conditions: BJ fibroblasts, luminescence, normalized: DMSO 0%, staurosporine 100%; series mostly up to 91.7 µM;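 also: 0% = DMSO basal and 100% = 10 µM staurosporine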
Outline: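 Plated BJ cells (1000/well) rested 5 hr, received compound for 16 hr at 37 °C, then Caspase-Glo 3/7 reagent for 1 hr at room temperature before luminescence reading.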

[18] = Cellular Toxicity (caspase-3) MRC-5 (AID 659); conditions: MRC-5 cells, luminescence; Potency: caspase-3 activation; series mostly up to 91.7 µM;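 also: 0% = DMSO basal and 100% = 10 µM staurosporine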
Outline: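 Apoptosis readout in MRC-5 cells: luciferase light generated after caspase 3/7 cleaves a peptide-aminoluciferin substrate, measured post 16 hr compound incubation at 37 °C.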

[19] = Cellular Toxicity (caspase-3) Mesangial (AID 660); conditions: mesangial cells, normalized: DMSO 0%, 100 µM tamoxifen 100%; at 91.7 µM (top of the series);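 also: combined caspase 3 and 7 activity read by Caspase-Glo luminescence; cells exposed to compound for 16 h before the caspase read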
Outline: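 AC50 values come from Hill-equation fits of caspase 3/7 activation, measured as Caspase-Glo luminescence in human glomerular mesangial cells exposed to compound for 16 h at 37 °C; 100% set by 100 uM tamoxifen.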

[20] = Cellular Toxicity (caspase-3) SK-N-SH (AID 661); conditions: SK-N-SH caspase-3 activation, qHTS; series mostly up to 91.7 µM;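 also: 0% = DMSO basal and 100% = 10 µM staurosporine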
Outline: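 Apoptosis readout in SK-N-SH neuroblastoma: Caspase-Glo 3/7 luminescence following 16 hr treatment in complete culture medium. Normalization used DMSO and 10 uM staurosporine controls.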

Glucocorticoid receptor (Homo sapiens), sequence (P04150 whole entry, looked up, the tested form may be a part): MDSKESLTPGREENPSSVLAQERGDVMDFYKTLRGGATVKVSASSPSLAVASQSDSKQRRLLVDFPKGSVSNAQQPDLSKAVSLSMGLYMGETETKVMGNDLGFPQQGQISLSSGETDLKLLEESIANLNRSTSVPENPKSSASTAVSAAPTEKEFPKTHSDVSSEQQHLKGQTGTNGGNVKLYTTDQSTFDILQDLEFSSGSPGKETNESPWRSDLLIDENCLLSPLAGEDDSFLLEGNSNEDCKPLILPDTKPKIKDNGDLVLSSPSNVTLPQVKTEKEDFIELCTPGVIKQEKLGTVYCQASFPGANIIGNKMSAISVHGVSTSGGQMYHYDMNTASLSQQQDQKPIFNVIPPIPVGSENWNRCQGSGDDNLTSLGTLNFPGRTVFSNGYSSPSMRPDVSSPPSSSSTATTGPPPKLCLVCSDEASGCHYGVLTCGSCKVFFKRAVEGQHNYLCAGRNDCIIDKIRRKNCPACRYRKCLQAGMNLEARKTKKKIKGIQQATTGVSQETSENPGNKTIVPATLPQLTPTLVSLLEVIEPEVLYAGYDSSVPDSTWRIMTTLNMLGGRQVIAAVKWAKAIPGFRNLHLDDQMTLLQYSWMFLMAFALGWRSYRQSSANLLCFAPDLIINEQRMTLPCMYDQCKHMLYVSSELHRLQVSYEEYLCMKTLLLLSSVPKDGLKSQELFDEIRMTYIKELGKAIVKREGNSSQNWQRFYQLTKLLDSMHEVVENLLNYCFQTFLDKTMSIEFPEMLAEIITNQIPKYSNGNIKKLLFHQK
3',5'-cyclic-AMP phosphodiesterase 4B (Homo sapiens), sequence (Q07343 whole entry, looked up): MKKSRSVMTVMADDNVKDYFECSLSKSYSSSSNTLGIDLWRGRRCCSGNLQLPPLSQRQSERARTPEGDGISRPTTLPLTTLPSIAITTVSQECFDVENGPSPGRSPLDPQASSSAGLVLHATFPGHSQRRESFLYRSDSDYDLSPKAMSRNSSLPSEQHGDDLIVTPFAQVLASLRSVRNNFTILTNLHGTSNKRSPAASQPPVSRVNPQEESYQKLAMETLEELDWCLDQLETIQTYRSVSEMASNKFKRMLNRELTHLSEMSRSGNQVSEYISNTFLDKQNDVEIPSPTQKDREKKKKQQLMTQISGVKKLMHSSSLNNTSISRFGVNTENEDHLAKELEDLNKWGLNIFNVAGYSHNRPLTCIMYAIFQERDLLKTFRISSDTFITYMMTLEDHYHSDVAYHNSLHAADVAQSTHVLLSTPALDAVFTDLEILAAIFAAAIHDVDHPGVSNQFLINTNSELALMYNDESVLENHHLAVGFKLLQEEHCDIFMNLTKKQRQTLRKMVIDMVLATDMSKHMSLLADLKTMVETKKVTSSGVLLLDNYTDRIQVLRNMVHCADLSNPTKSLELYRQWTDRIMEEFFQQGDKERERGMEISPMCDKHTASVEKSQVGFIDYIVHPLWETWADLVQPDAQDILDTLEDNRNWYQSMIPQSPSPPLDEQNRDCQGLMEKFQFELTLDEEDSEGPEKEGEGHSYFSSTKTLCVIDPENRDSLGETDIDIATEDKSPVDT

CC(=O)c1ccc(S(=O)(=O)NC(=O)NC2CCCCC2)cc1
inactive: activity, negative = inhibition ([1]; at 17.2 µM (top of the series)) -1.46% | activity, negative = inhibition ([1]; at 38 µM (top of the series)) -26.2% | Potency [2] > 46 µM and > 20.6 µM | Potency [3] > 46 µM and > 20.6 µM | outcome [4] | Potency [5] | activity change, negative = cytotoxicity [6] -15.1% | Potency [7] | Potency [8] | Potency [9] | Potency [10] | Potency [11] | outcome [12] | Potency [13] | caspase-3 activation [14] 0.00348% | Potency [15] | outcome [16] | outcome [17] | Potency [18] | caspase-3 activation [19] 0.0312% | Potency [20]

COc1ccccc1N1CCN(CCCNc2cc(=O)n(C)c(=O)n2C)CC1
inactive: activity, negative = inhibition ([1]; at 17.2 µM (top of the series)) -0.455% | activity, negative = inhibition ([1]; at 38 µM (top of the series)) 1.93% | outcome [4] | outcome [12]

CCCCC1C(=O)N(c2ccccc2)N(c2ccccc2)C1=O
inactive: activity, negative = inhibition ([1]; at 17.2 µM (top of the series)) -15.3% | activity, negative = inhibition ([1]; at 38 µM (top of the series)) -22.4% | Potency [2] > 46 µM and > 20.6 µM | Potency [3] > 46 µM | outcome [4] | Potency [5] | activity change, negative = cytotoxicity [6] -19.1% | Potency [7] | Potency [8] | Potency [9] | Potency [10] | Potency [11] | outcome [12] | Potency [13] | caspase-3 activation [14] 0.354% | Potency [15] | outcome [16] | outcome [17] | Potency [18] | caspase-3 activation [19] 0.46% | Potency [20]

COCCCCC(=NOCCN)c1ccc(C(F)(F)F)cc1
inactive: activity, negative = inhibition ([1]; at 17.2 µM (top of the series)) -3.51% | activity, negative = inhibition ([1]; at 38 µM (top of the series)) -10.7% | Potency [2] > 46 µM and > 20.6 µM | Potency [3] > 46 µM and > 20.6 µM | outcome [12]

CC(=O)CCCCn1c(=O)c2c(ncn2C)n(C)c1=O
inactive: activity, negative = inhibition ([1]; at 17.2 µM (top of the series)) -10.5% | activity, negative = inhibition ([1]; at 38 µM (top of the series)) 9.49% | Potency [2] > 46 µM and > 20.6 µM | Potency [3] > 46 µM and > 20.6 µM | outcome [4] | outcome [12]

CC(C)NCC(O)COc1cccc2[nH]ccc12 (configuration not stated)
inactive: activity, negative = inhibition ([1]; at 17.2 µM (top of the series)) 24.1% | Potency [2] > 20.6 µM

CC(C)(C)c1ccc(C(O)CCCN2CCC(C(O)(c3ccccc3)c3ccccc3)CC2)cc1 (configuration not stated)
inactive: activity, negative = inhibition ([1]; at 17.2 µM (top of the series)) -1.77% | Potency [2] > 20.6 µM

O=C1NC(=O)C(c2ccccc2)(c2ccccc2)N1
inactive: activity, negative = inhibition ([1]; at 17.2 µM (top of the series)) -0.146% | activity, negative = inhibition ([1]; at 38 µM (top of the series)) -3.08% | Potency [2] > 46 µM and > 20.6 µM | Potency [3] > 46 µM | outcome [4] | Potency [5] | activity change, negative = cytotoxicity [6] -17.5% | Potency [7] | Potency [8] | Potency [9] | Potency [10] | Potency [11] | outcome [12] | Potency [13] | caspase-3 activation [14] 1.33% | Potency [15] | outcome [16] | outcome [17] | Potency [18] | caspase-3 activation [19] 0.351% | Potency [20]

CCN(CC)CCNC(=O)c1ccc(N)cc1
inactive: activity, negative = inhibition ([1]; at 17.2 µM (top of the series)) 5.34% and 0.638% | activity, negative = inhibition ([1]; at 38 µM (top of the series)) 3.95% | outcome [4] | outcome [12]

O=C(O)c1cc(-c2ccccc2)nc2ccccc12
inactive: activity, negative = inhibition ([1]; at 17.2 µM (top of the series)) -0.648% | Potency [2] > 20.6 µM

O=C(O)CCc1nc(-c2ccccc2)c(-c2ccccc2)o1
inactive: activity, negative = inhibition ([1]; at 7.69 µM (top of the series)) 5.68% | activity, negative = inhibition ([1]; at 17.2 µM (top of the series)) -0.803% | activity, negative = inhibition ([1]; at 38 µM (top of the series)) -12.8% | Potency [2] > 46 µM and > 20.6 µM | Potency [3] > 46 µM and > 20.6 µM and > 9.22 µM | outcome [4] | outcome [12]

CC(C(=O)O)c1ccc(-c2ccccc2)c(F)c1 (configuration not stated)
inactive: activity, negative = inhibition ([1]; at 17.2 µM (top of the series)) -6.1% | Potency [2] > 20.6 µM

CCN1CCC[C@H]1CNC(=O)c1cc(S(N)(=O)=O)ccc1OC
inactive: activity, negative = inhibition ([1]; at 17.2 µM (top of the series)) 8.96% | Potency [2] > 20.6 µM and > 46 µM | Potency [3] > 20.6 µM and > 46 µM | outcome [4] | outcome [12]
